Giardia kill: Giardia lamblia killing; Giardia lamblia trophozoite viability; activity change, % at 7.66 µM, hits read low; actives 0.15% (n = 340,000); in the data active means activity change below about -80%; inconclusive means between about -30% and that limit;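 further: parasites exposed to compound for two days anaerobically before the ATP read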
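Luminescence from cellular ATP indicates surviving trophozoites (100 cells/well) following 48 hrs anaerobic compound treatment at 37 deg C; signal develops 15-30 min at room temperature.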
RORg inh: blocks mouse ROR gamma transcriptional activity; P51450; actives 5.4% (n = 310,000); Potency, µM (doses to about 53.6 µM), actives largely listed as inhibitors; Drosophila S2 Gal4-RORgamma UAS-luciferase reporter, 20 h; AID 2551; further: nearly all actives have a fitted effect of over 60% in size
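Compounds are pin-transferred onto Drosophila Schneider cells expressing a copper-inducible Gal4–ROR gamma transactivation domain fusion. After 1 hr, copper sulfate is added to 700 uM final; luciferase is read 20 hr later.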
ERG Ets-DNA blk: inhibitors of human ERG Ets domain-DNA interaction; P11308; actives 0.028% (n = 370,000); AID 624246; Potency, µM (highest dose often 76.9 µM), usual class: inhibitors; fluorescence polarization, His-ERG Ets domain / labelled DNA; active means well fitted inhibition curve with a large enough effect in the polarisation, with a control signal flat; inconclusive means small, poorly fitted or top-dose-only effect, or effect the other way, or a change in a side signal; inactive means no such curve, though single readings can be large or run the other way; the % refers to the polarisation;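 further: polarization taken with two DNA probes labelled with fluorescein and Texas red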
Target sequence (P11308 whole entry, looked up, the tested form may be a part): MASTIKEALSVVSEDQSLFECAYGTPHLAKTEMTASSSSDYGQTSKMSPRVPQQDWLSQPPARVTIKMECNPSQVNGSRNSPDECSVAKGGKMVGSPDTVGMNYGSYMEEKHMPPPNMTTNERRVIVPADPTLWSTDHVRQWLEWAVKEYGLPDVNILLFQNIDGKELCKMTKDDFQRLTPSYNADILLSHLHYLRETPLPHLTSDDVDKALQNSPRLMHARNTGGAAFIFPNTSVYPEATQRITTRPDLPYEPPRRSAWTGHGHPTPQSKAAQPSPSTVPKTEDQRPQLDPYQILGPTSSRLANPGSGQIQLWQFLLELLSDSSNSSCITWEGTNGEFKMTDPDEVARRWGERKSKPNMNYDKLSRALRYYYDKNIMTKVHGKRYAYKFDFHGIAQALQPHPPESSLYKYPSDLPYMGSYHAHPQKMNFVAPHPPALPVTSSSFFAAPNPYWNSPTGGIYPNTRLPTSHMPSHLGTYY
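His-tagged ERG Ets domain (1 uM in the protein solution; 300mM KCl, 50mM Tris-HCl, 1mM EDTA, 1mM DTT, pH 7.5) received compound, then a probe mix of 5 nM fluorescein-DNA and 100nM Texas-615-DNA. Fluorescence polarization was read for both dyes.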
Gal4-VP16 FLuc: inhibits Gal4-VP16 luciferase reporter, ROR gamma counter-screen; actives 3.5% (n = 310,000); Potency, µM (titrated, usually from 53.6 µM), usual class: inhibitors; Drosophila S2 Gal4-VP16 UAS-luciferase, luminescence, 20 h;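 further: Gal4-VP16 expression switched on by copper sulfate through the metallothionein promoter; nearly all actives have a fitted effect of over 50% in size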
a7 integrin act: activators of alpha7 integrin expression for muscular dystrophy | AID 624291 | actives 0.064% (n = 350,000) | Potency, µM (titrated, usually from 38.3 µM), actives largely listed as activators | alpha7betagal myoblasts, beta-gal FDG fluorescence, 48 h; further: nearly all actives have a fitted effect of over 60% in size
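Alpha7betagal+/- myoblasts (passage 13) were plated 16-24 hr, then exposed to compounds (1:260 dilution of DMSO stock) for 48 hours at 37C. After MPER lysis, β-galactosidase reporter activity was read as FDG fluorescence (ex 480/em 540) after 30 minutes.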
Hits are given with their value; n = inactive; u = inconclusive; x = not tested or not shown; [ ] = dose if it differs, or a comment. The full list was thinned out, with hits kept by preference. Unless noted, the call rests on the fitted dose curve; in most records, active means well fitted curve in the direction sought with a large enough effect; inconclusive means small, poorly fitted or top-dose-only effect, or another doubt; inactive means no such curve, though single readings can be large; an effect the other way counts as inactive or inconclusive.

SMILES	Giardia kill	RORg inh	ERG Ets-DNA blk	Gal4-VP16 FLuc	a7 integrin act
O=[N+]([O-])c1ccc(Oc2cccc3cccnc23)c([N+](=O)[O-])c1	n	8.9µM	n	u	n
Cc1c(C(=O)Oc2cccc3cccnc23)cccc1[N+](=O)[O-]	n	2.8µM	n	3.2µM	n
CCN(Cc1ccccc1)C(=O)c1[nH]c2ccc(OC)cc2c1C	n	n	n	n	u
Cc1ccc(NC(=O)c2cccs2)cc1[N+](=O)[O-]	n	n	n	n	n
COc1cc(C(=O)NC(=S)Nc2ccccc2N2CCCC2)cc(OC)c1OC	n	4.5µM	n	4µM	n
CCCn1c(-c2cccc(F)c2)nc2c1c(=O)[nH]c(=O)n2Cc1ccccc1	n	n	n	n	n
Fc1ccccc1/C=N/NC(=S)Nc1ccc(Cl)cc1Cl	n	0.63µM	n	1.3µM	n
O=C(CSc1ccc(-c2cccc([N+](=O)[O-])c2)nn1)NC1CCCC1	n	1.8µM	n	n	n
O=C(N/N=C/C=C/c1ccccc1)c1cccnc1	n	5.6µM	n	u	n
O=C1C=C(O)c2cccc3cccc1c23	n	n	n	n	n
CC(=O)Nc1ccc(/C(C)=N/Nc2nc(Nc3ccccc3)nc(N3CCOCC3)n2)cc1	n	10µM	n	u	n
CCNC(=S)NNC(=O)c1ccccc1Cl	n	3.2µM	x	14µM	n
Cc1ccc(-c2nnc(N3CCCCC3)c3ccccc23)cc1S(=O)(=O)N(C)C	n	n	x	18µM	n
Cc1cc(C(=O)N/N=C/c2cc(Br)cc(Br)c2OC(=O)c2cccc(F)c2)n[nH]1	n	3.5µM	n	n	n
Cc1cc(C)cc(O)c1	x	n	x	n	x
COc1ccc(C/C(C)=N/NC(=S)Nc2ccc(C)c(C)c2)cc1	n	u	n	10µM	n
CCOc1ccccc1NC(=O)c1c(NC(=O)Cc2ccccc2)sc2c1CCCC2	x	x	n	x	x
O=C(CN1C(=O)c2ccccc2S1(=O)=O)NCc1ccccc1Cl	n	n	n	n	n
CCCn1nnnc1NC(=O)COc1ccc(Br)cc1	n	2.5µM	n	7.1µM	n
Cc1cc(NCCCn2ccnc2)n2nc(C)c(-c3ccccc3)c2n1	n	n	n	n	n
OC(COc1ccccc1)CSc1ncn[nH]1 (centres undefined)	n	n	n	n	n
Fc1ccc(NC(=S)N2CCCC2)cc1	n	x	n	x	n
Cc1cc(=O)n(Cc2ccc(OC(C)C)cc2)c(=S)[nH]1	n	7.94µM	n	u	n
Cc1nc2cnc(N3CCN(C)CC3)nc2n(-c2ccccc2)c1=O	x	n	x	n	x
CC1CCCN(C(=S)Nc2ccc(Nc3ccccc3)cc2)C1 (centres undefined)	n	11µM	n	u	n
SMILES	Giardia kill	RORg inh	ERG Ets-DNA blk	Gal4-VP16 FLuc	a7 integrin act
O=C(NC(Cc1ccc(F)cc1)C(=O)O)c1ccccc1 (centres undefined)	n	n	n	n	n
Oc1[nH]c2ccccc2c1N=NC(=S)N1CCOCC1	n	0.1µM	n	2.82µM	n
Cn1c(/C=N/c2nc3ccccc3[nH]2)nc2ccccc21	n	18µM	n	u	n
Cc1cc2cc(CNC(=O)c3ccc(S(=O)(=O)N(C)C)cc3)ccc2n1C	n	n	u	n	n
COC(=O)C(C(=O)OC)C1C=CCN(C(C)=O)C1 (centres undefined)	n	x	n	x	n
CC(C)c1ccc(/C=N/NC(=O)c2ccccn2)cc1	n	11µM	n	u	n
CC(/C=C/c1ccc2c(c1)OCO2)=N/NC(=O)c1ccncc1	n	5.62µM	n	17.8µM	n
CN(C)Cc1nc2c(c(=O)[nH]1)C1(CCCCC1)Cc1ccccc1-2	n	2.5µM	x	5µM	n
Cc1ccc(CNC(=O)c2ccc(CN3CC(=O)N4CCCCC4C3=O)cc2)cc1 (centres undefined)	x	x	n	x	x
COc1cccc(C(=O)Nc2ccccc2N2CCCC2)c1	n	n	n	n	n[7.66 µM]
O=C(N/N=C\C=C\c1ccc(Br)cc1)c1ccc2c(c1)OCO2	n	13µM	n	4.5µM	n
Cc1c(/C=N/NC(=O)c2sc3ccccc3c2Cl)cnn1C	n	2µM	n	11.2µM	n
Oc1[nH]c2ccc(Br)cc2c1N=NC(=S)N1CCOCC1	n	1.58µM	n	1.58µM	n
COC(=O)[C@H](Cc1ccccc1)NC(=O)O[C@@H]1Cc2cc(OC)ccc2O[C@H]1c1cccc(OC)c1	x	n	x	n	x
S=c1[nH]nc(-c2ccc(Br)cc2)n1Cc1ccco1	n	1.4µM	n	2.5µM	n
CCCOc1cc(C)c(S(=O)(=O)NC2CC(C)(C)NC(C)(C)C2)cc1C	n	n	n	n	n
O=C(c1cccc(F)c1)N1CCC2(CC1)CCN(c1ccncc1)CC2	x	n	x	n	x
S=c1[nH]nc(-c2ccncc2)n1Cc1ccco1	n	n	n	n	n[7.66 µM]
NCCCN(Cc1ccc(Cl)c(Cl)c1)c1ccc(Br)cn1	n	x	x	x	x
COc1ccc(Cn2c(-c3ccc(OC)cc3)nc3ccccc32)cc1	n	11.2µM	x	u	n
CSc1cnn(-c2ccccc2)c(=O)c1SC	n	n	n	n	n[7.66 µM]
CC1CCCC(=NNc2ccc3ccccc3n2)C1 (centres undefined)	n	x	n	x	n
O=C(N/N=C/c1ccccn1)c1ccc(Cl)cc1	n	1.4µM	n	2.5µM	n

Compound activity from PubChem BioAssay.
